# Inconclusive results are not listed. Calls of active or inactive are those of the source. The calls were made as follows: active = hit-call score of the fitted dose curve at least 0.9, where 1 is the maximum; inconclusive = response in the unintended direction; inactive = score below 0.9.
# Assay: Tanguay_ZF_120hpf_YSE_legacy: (Legacy) Oregon State University Tanguay Lab 120 Hour Post-fertilization zebrafish Assay for Yolk Sac Edema (AID 2283634);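 as to AC50: actives raise the incidence of yolk sac edema above the DMSO baseline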
# Experimental: Tanguay_ZF_120hpf_legacy is a whole embryo, multiplexed endpoint assay using zebrafish larvae exposed for 120 hours post fertilization on a 96-well plate.Tanguay_ZF_120hpf_YSE_legacy is one of one assay component(s) measured or calculated from the Tanguay_ZF_120hpf_legacy assay. It is designed to make measurements of zebrafish development as detected with brightfield microscopy of developing zebrafish embryos.Data from the assay component Tanguay_ZF_120hpf_YSE_legacy was analyzed into 1 assay endpoints. This assay endpoint, Tanguay_ZF_120hpf_YSE_legacy, was analyzed in the positive analysis fitting direction relative to DMSO as the negative control and baseline of activity. Using a type of morphology reporter, gain-of-signal activity can be used to understand changes in developmentals as they relate to the whole embryo. To generalize the intended target to other relatable targets, this assay endpoint is annotated to the zebrafish development intended target family, where the subfamily is extra-embryonic membrane development.
# Zebrafish husbandry: Tropical 5D wild-type adult zebrafish were housed in at an approximate density of 1000 per 100 gallon tank at the Sinnhuber Aquatic Research Laboratory, Oregon State University, Corvallis, OR. Each tank was kept at standard laboratory conditions of 28C on a 14-h light/10-h dark photoperiod in fish water consisting of reverse osmosis water supplemented with a commercially available salt (Instant Ocean). Spawning funnels were placed into the tanks the night prior, and embryos were collected and staged. To increase bioavailability, the chorion was enzymatically removed using pronase (63.6mg/ml, >/= 3.5U/mg, Sigma-Aldrich: P5147) at 4 hours post fertilization (hpf) using a custom automated dechorionator.Chemical exposures: Six hpf dechorionated embryos were placed 1 embryo per well in a 96-well plate prefilled with 90 ul of EM using automated embryo placement systems (AEPS). Ten microliters of each row of dilution plate 2 was added to 2 exposure plates. The final DMSO concentration used was 0.64% (vol/vol). Thirty-two embryos were also exposed to 5uM trimethyltin chloride (positive control). Plates were sealed to prevent evaporation and foil covered to reduce light exposure and kept in a 28C incubator. Embryos were statically exposed until 120 hpf. At 24 hpf, embryos were assessed for photomotor response using a custom photomotor response analysis tool (PRAT) and for developmental toxicity endpoints (MO24: mortality at 24 hpf, DP: developmental progression, SM: spontaneous movement, and NC: notochord distortion). At 120 hpf, locomotor activity was measured using Viewpoint Zebralab and assessed for 18 endpoints. Zebrafish acquisition and analysis program (ZAAP), a custom program designed to inventory, acquire, and manage zebrafish data, was used to collect developmental endpoints as either present or absent (i.e., binary responses were recorded). If mortality occurred for an embryo (at either 24 or 120 hpf), the non-mortality endpoints were not measured.
SMILES,outcome,AC50
Cc1oc(-c2ccccc2)nc1CCOc1ccc(C[C@H](Nc2ccccc2C(=O)c2ccccc2)C(=O)O)cc1,inactive,
CCOC(=O)CC(O)(CC(=O)OCC)C(=O)OCC,inactive,
CCC(C)(C)C1CCC(O)CC1 (stereo not given),inactive,
CC(=O)CC(C)(C)O,inactive,
OCCC(F)(F)C(F)(F)C(F)(F)C(F)(F)C(F)(F)C(F)(F)F,inactive,
c1ccc2c(c1)ccc1ccccc12,inactive,
CC(C)(C)c1cccc(C(C)(C)C)c1O,inactive,
N#C[C@@H]1CC(F)(F)CN1C(=O)CNC1CC2CCC(C1)N2c1ncccn1 (stereo not given in full),inactive,
CCCCC(CC)COC(=O)CCCCC(=O)OCC(CC)CCCC (stereo not given),inactive,
CN1CCN(c2ccccc2/C=C2\SCCN(c3ccc(Cl)c(Cl)c3)C2=O)CC1,inactive,
CC[C@H](C)[C@@H](C(=O)O)n1sc2ccccc2c1=O,inactive,
ClC1=C(Cl)C(Cl)(Cl)C(Cl)=C1Cl,inactive,
Cc1cc(CCN2CCN(c3nsc4ccccc34)CC2)cc2c1NC(=O)CC2(C)C,,3.6 µM (active)
COCC(C)O (stereo not given),inactive,
O=C(O)c1ccccc1C(c1ccc(O)cc1)c1ccc(O)cc1,inactive,
O=[N+]([O-])c1ccc(O)cc1,inactive,
CCc1ccc(CCOc2ccc(CC3SC(=O)NC3=O)cc2)nc1 (stereo not given),inactive,
CCC(=C(c1ccc(O)cc1)c1ccc(OCCN(C)C)cc1)c1ccccc1,inactive,
OC1CCC(C2CCCCC2)CC1 (stereo not given),inactive,
CCCCCCCCCCCCCCCS(=O)(=O)Oc1ccccc1,inactive,

SMILES,outcome,AC50
CC#C[C@]1(O)CC[C@H]2[C@@H]3CCC4=CC(=O)CCC4=C3[C@@H](c3ccc(N(C)C)cc3)C[C@@]21C,,73.3 µM (active)
CCN(CC)CCNc1ccc(CNC=O)c2sc3ccc(OC)cc3c(=O)c12,inactive,
CCCOc1sc(C(=O)N2CCC(c3cc(CN)ccc3F)CC2)c(C)c1Br,inactive,
CCCCCCC(=O)O,inactive,
NC(=O)N1C(=O)C(C(=O)c2cc(Cl)cs2)c2cc(F)c(Cl)cc21 (stereo not given),inactive,
CC(C)(C)c1cc(C(C)(C)C)c(O)c(C(C)(C)C)c1,inactive,
NC(=O)N(O)[C@@H]1C=C[C@H](Oc2cccc(Oc3ccc(F)cc3)c2)C1,inactive,
COc1ccc([N+](=O)[O-])cc1N,inactive,
C[C@@H]1C[C@H]2[C@@H]3CCC4=CC(=O)C=C[C@]4(C)[C@@]3(F)[C@@H](O)C[C@]2(C)[C@@]1(O)C(=O)COP(=O)(O)O,inactive,
CN1CCC[C@H]1c1cccnc1,inactive,
O=C(OCCOCCOC(=O)c1ccccc1)c1ccccc1,inactive,
CC(O)CO (stereo not given),inactive,
CCCCCCCC(=O)O,inactive,
CC(C)CCCCCCOC(=O)CCCCC(=O)OCCCCCCC(C)C,inactive,
CC[C@H](c1ccc(O)cc1)[C@@H](CC)c1ccc(O)cc1,inactive,
CCCCC(CC)COC(=O)CCCCC(=O)OCc1ccccc1 (stereo not given),inactive,
Oc1cc2ccccc2c2ccccc12,,38.3 µM (active)
c1ccc2cc3c(ccc4ccccc43)cc2c1,,41.6 µM (active)
CC(=O)NC1(c2cccc(F)c2)CCN(CC[C@@]2(c3ccc(Cl)c(Cl)c3)CN(c3ccccc3)C(=O)CO2)CC1,inactive,
CCCCCCCCCCCCc1ccccc1S(=O)(=O)O,inactive,
